Neddylation inh: inhibitors of cullin neddylation, primary screen, biochemical, TR-FRET, uHTS, NAE and Ubc12. AID 651699, 2012. actives 0.58% (n = 360,000). NEDD8-conjugating enzyme Ubc12 (Homo sapiens) + NEDD8-activating enzyme E1 regulatory …. calls only at 25 µM; in the data active means inhibition above about 36%
KLK7 zymogen act: proKLK7 zymogen activators, primary screen, biochemical, fluorescence intensity. Kallikrein-7 (Homo sapiens), P49862. purified proKLK7, EDANS-DABCYL substrate fluorescence; 100% is mature enzyme control, 0% vehicle. activation, % at 7 µM. actives 0.9% (n = 370,000). AID 652039, 2013;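 active means activation above the mean of all tested compounds plus 3 SD, computed per campaign excluding outliers beyond control limits, cut at about 13% in these data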
Target sequence (P49862 whole entry, looked up): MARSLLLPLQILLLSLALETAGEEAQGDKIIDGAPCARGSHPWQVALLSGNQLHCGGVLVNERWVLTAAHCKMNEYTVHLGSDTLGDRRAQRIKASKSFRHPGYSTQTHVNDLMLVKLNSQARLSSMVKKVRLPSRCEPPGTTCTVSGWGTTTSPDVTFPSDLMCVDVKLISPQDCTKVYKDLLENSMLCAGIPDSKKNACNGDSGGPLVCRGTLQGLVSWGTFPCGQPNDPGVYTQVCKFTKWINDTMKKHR
FAS TE block: FAS thioesterase domain inhibitors, primary screen, biochemical, fluorescence intensity, uHTS. inhibition, % at 15 µM. recombinant FAS-TE, OMFH fluorogenic substrate, fluorescence endpoint. actives 0.67% (n = 360,000). AID 602261, 2012. Fatty acid synthase (Homo sapiens), P49327;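 active means compounds whose normalised, plate-corrected inhibition of enzyme fluorescence in the single-dose primary screen is 50% or more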;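 further: 0% = DMSO with enzyme and 100% = substrate without enzyme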
PfG6PD inh: PfG6PD enzyme inhibitors, primary screen, biochemical, fluorescence intensity, uHTS; glucose-6-phosphate dehydrogenase-6-phosphogluconolactonase (Plasmodium falciparum 3D7); actives 0.78% (n = 350,000); inhibition, % at 20 µM; PfGluPho enzyme, NADPH resazurin-diaphorase fluorescence; AID 504690, 2011;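 active means inhibition reaching at least a set limit at 20 µM in the primary screen, cut at about 59% in these data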;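 further: 0% = DMSO wells with substrate and 100% = DMSO wells lacking glucose-6-phosphate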
FAS-TE inh conf: FAS thioesterase domain inhibitors, confirmation, biochemical, fluorescence intensity, single concentration. shares compounds with FAS TE block. recombinant FAS-TE, OMFH fluorogenic substrate. inhibition, % at 15 µM. actives 45% (n = 2,300). AID 624325, 2012;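 active means compounds inhibiting the enzyme by at least 50% at 15 µM in any one of the replicates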;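 further: 0% = enzyme with DMSO only and 100% = wells lacking enzyme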
* marks the source's active call; other numbers are inactive results; i = inactive; x = not tested or not shown. In the library only some 2.7% were active in any assay of this set; here they are far more common.

SMILES | Neddylation inh | KLK7 zymogen act | FAS TE block | PfG6PD inh | FAS-TE inh conf
O=C1C2C3C=CC(C3)C2C(=O)N1Nc1ccc([N+](=O)[O-])cc1[N+](=O)[O-] (stereo not given) | i | -0.3 | 12.5 | -8.4 | x
COc1cc2ncc(S(=O)(=O)c3ccccc3)c(N3CCCC(C)C3)c2cc1OC (stereo not given) | i | -0.8 | 78.5* | 3.1 | 70.8*
C/C(C=NNC(=O)CSc1nc2ccccc2n1C)=C\c1ccccc1 | x | 0.4 | x | x | x
C=CCN1[C@H](C)COc2cccc(F)c2S1(=O)=O | x | 0.1 | x | x | x
Cc1ccc(CNC(=O)c2ccc(N3CCC4(CC3)CC(c3ccccc3)=NO4)c(NC(=O)c3c(Cl)cccc3Cl)c2)cc1 | i | -0.3 | 62.6* | 8.5 | 21.3
O=C1c2cc([N+](=O)[O-])ccc2-c2cc(Br)c(N=C(NO)C(F)(F)F)cc21 | i | -0.3 | -149.2 | 16.9 | x
CCCNC(=O)/C(=C/c1cn(S(=O)(=O)N(C)C)c2ccccc12)NC(=O)c1ccc(OC)cc1 | i | 0.2 | 80.9* | 3.2 | 87.6*
O=C(CN1CC(c2ccccc2)CC1=O)N/N=C/c1cc(Br)ccc1O (stereo not given) | x | -64.1 | 69.1* | -14.6 | 85.1*
CCCCNC(=O)C(NC(=O)c1cccc(C(F)(F)F)c1)C(=O)c1ccccc1 (stereo not given) | i | -0.2 | -8.3 | x | x
COC(=O)CCC(=O)OC1(C)C(=O)C=C2C=C(C3CC3)N(C(CO)CO)C=C2C1=O (stereo not given) | i | 0.3 | -8.7 | 52.3 | x
COCCOc1ccc(C(F)(F)F)cc1NC(=O)COC(=O)c1cc([N+](=O)[O-])ccc1N1CCOCC1 | i | 0.8 | 71.6* | 31.3 | 30.2*
O=C(NC1CCCCN(Cc2cccc(Cl)c2)C1=O)c1cccc(C(F)(F)F)c1 (stereo not given) | x | 0.2 | x | x | x
O=C(NNS(=O)(=O)c1ccccc1)c1cnn(-c2ccccc2)c1-n1cccc1 | i | 0.2 | -4.3 | -17.2 | x
O=C(NCCN1C(=O)S/C(=C\c2ccc(Cl)c([N+](=O)[O-])c2)C1=O)C1=COCCO1 | i | -0.2 | 52.5* | 0.3 | 40.5
COc1cc(/C=C/C(=O)OCC(=O)Nc2sc3c(c2C#N)CCC(C)C3)ccc1OCC#N (stereo not given) | i | 0.1 | 64.5* | -6.3 | 17.4
CCCCNC(=O)C[C@H]1C[C@@]2(C(=O)OC)C(=C[C@H](C(C)(C)C)O[C@@H]2C)N(Cc2cccc3ccccc23)C1=O | x | 0.3 | x | x | x
CCCSc1nc(N)c2c3c(sc2n1)CN(C)CC3 | i | x | -6.0 | 7.0 | x
Cc1ccc(NC(=O)c2ccc(Cl)c(S(=O)(=O)Nc3c(C)n(C)n(-c4ccccc4)c3=O)c2)cc1Cl | i | 0.3 | 76.1* | 0.1 | 18.0
CC(NC(=O)Cn1cc([N+](=O)[O-])cn1)c1ccc(C(C)(C)C)cc1 (stereo not given) | i | 0.0 | 75.7* | -13.7 | 55.4*
Cc1csc2c(=O)sc(NC(=O)c3ccc(F)cc3Cl)nc12 | i | 0.5 | 84.0* | -4.3 | 4.0
CCOC1=C2[C@@H](CN(S(=O)(=O)c3ccc(C)cc3)[C@H]2c2ccccc2F)[C@H]2C(=O)N(C3CCCCC3)C(=O)[C@H]2C1 | i | 0.1 | 71.9* | x | 23.1
O=c1c2ccccc2oc2cc(C#CC3(O)CCCCC3)ccc12 | i | -0.2 | 54.9* | 14.3 | 36.2
COc1ccc(C[N+]2=C(N)NC3=C(C)Cn4c(=O)n(-c5ccccc5)c(=O)n4C3C2)c(OC)c1 (stereo not given) | x | -0.2 | x | x | x
O=C(NC(NC1CCS(=O)(=O)C1)C(=O)c1cccs1)c1ccccc1 (stereo not given) | x | -0.3 | x | -9.8 | x
COc1ccc(CC(=O)Nc2sc3c(c2C(N)=O)CCCC3)cc1 | i | -0.1 | -0.6 | 9.4 | x
SMILES | Neddylation inh | KLK7 zymogen act | FAS TE block | PfG6PD inh | FAS-TE inh conf
N#Cc1cc2nc(O)c(O)nc2cc1[N+](=O)[O-] | i | 0.1 | 51.7* | -35.2 | 55.6*
CN(C(=O)CCn1nnc(-c2cccs2)n1)C1CCCCC1 | x | -0.3 | x | x | x
O=S1(=O)c2c(cccc2N2CCC[C@H]2CO)O[C@@H]2CCN1C2 | x | 0.7 | x | x | x
C[C@@H]1CN([C@H](C)CO)C(=O)c2cccc(NC(=O)NC3CCCCC3)c2O[C@@H]1CN(C)C(=O)Nc1ccc(C(F)(F)F)cc1 | i | x | 76.9* | 40.4 | 70.0*
CCc1nc(Nc2ccc3c(c2)OCO3)c2oc3ccccc3c2n1 | x | 0.0 | 9.3 | 27.8 | x
COc1cc([N+](=O)[O-])cc(/C=N/NC(=O)c2cccnc2)c1O | i | 0.0 | 61.9* | -14.3 | 74.4*
COc1ccccc1NS(=O)(=O)c1ccc(N/N=C/C=C/c2ccccc2[N+](=O)[O-])c([N+](=O)[O-])c1 | i | 0.1 | 60.6* | -10.4 | -0.4
COc1cc2c(-c3ccc4cc[nH]c4c3)c(-c3ccc(C#N)cc3)oc(=O)c2cc1OC | i | -279.9 | 66.9* | 16.8 | 10.9
O=C(Nc1cc(Oc2ccc(Cl)cc2)cc([N+](=O)[O-])c1)c1ccco1 | i | -0.3 | 56.4* | 16.6 | 45.1
COc1ccccc1/C=C(\NC(=O)c1ccc(OC)c(OC)c1)C(=O)Nc1cc([N+](=O)[O-])ccc1C | i | 0.0 | 60.4* | -10.6 | 71.0*
Cc1ccc(C(=O)NCC(=O)NCC(=O)OCc2ccc(Oc3ccc([N+](=O)[O-])cc3)cc2)cc1 | i | 0.7 | 20.1 | -1.3 | x
O=C(CN1CCN(c2nc(-c3ccccc3)cs2)CC1)Nc1ccc(Cl)cc1 | x | 0.4 | x | x | x
OC[C@H]1CC[C@@H]2O[C@H](CCc3ccc(-c4ccc(F)cc4)cc3)[C@@H](n3cc(C4CC4)nn3)C[C@@H]2O1 | x | 0.9 | x | x | x
CC(=O)c1cccc(OC(=O)Oc2cccc(C(C)=O)c2)c1 | i | 0.3 | 50.1* | 1.4 | 68.8*
Cc1ccc(S(=O)(=O)Nc2ccccc2C(=O)Nc2nc(-c3ccc(F)cc3)cs2)cc1 | x | -2.3 | 56.0* | -18.4 | 57.5*
C[C@@]12C(=O)Nc3ccc(F)cc3C(=O)N1[C@H]1c3cc(Cl)ccc3OC[C@@H]1[C@@H]2c1ccccc1 | i | -0.6 | 84.7* | 0.8 | 35.4
CC(=O)Nc1ccc2ccccc2c1 | i | x | -6.6 | 1.9 | x
CCOC(=O)C1CC(c2ccccc2)=NN1c1ccccc1 (stereo not given) | x | -73.9 | 18.6 | 19.4 | x
O=C(c1ccc(Cl)cc1)[C@@H]1[C@@H]2C(=O)N(c3ccc(Cl)cc3)C(=O)[C@@H]2C2c3ccccc3C=NN21 (stereo not given in full) | i | -0.4 | 69.3* | -10.8 | 10.4
CCc1ccc([C@H]2C[C@H]3[C@H]4C(=O)N(c5ccccc5)C(=O)[C@H]4CC(=O)[C@@H]3CN2S(=O)(=O)c2ccc(C)cc2)cc1 | i | 0.1 | 74.2* | x | 13.1
